Experimental data as given in PubChem BioAssay (NCATS).
Results filed as inconclusive are left out. A number with no mark means an inactive call. Calls come from the whole dose curve; as a rule, active = well fitted cell-killing curve with a large enough effect; inconclusive = small, poorly fitted or top-dose-only effect, or effect the other way; inactive = no such curve, though single readings can be large or run the other way.

Assay: qHTS assay to identify small molecule inhibitors of chordoma cells - UCH-1 (AID 1259355); note: nearly all actives have a fitted effect of over 55% in size
Details: UCH-1 chordoma viability, CellTiter-Glo, 48 h, combination, with auranofin plus four topoisomerase inhibitors; series mostly up to 46.1 µM; activity, negative = inhibition: at the top concentration
Source text: NIH Chemical Genomics Center [NCGC]
Chordoma is a rare and slow growing tumor that can occur anywhere along the spine, from the base of the skull to the tailbone. Current treatment options for chordoma is surgery and radiation therapy for those who are not candidates for surgery. But chordomas tend to return in the same location or surrounding areas of the original tumor after surgery and/or radiation. Chemotherapy can slow down the progression of the tumor. As chordoma is slow growing, the general cytotoxic agents that kill fast growing cells are ineffective, and some patients have been reported to respond to molecularly targeted drugs.
NCATS Pharmaceutical Collection (NPC) containing approximately 3000 clinically approved and investigational drugs were used to screen at 15 concentrations in a chordoma cell lines, UCH-1, to identify small molecule compounds that can inhibit chordoma cell growth.
NCGC Assay Protocol Summary:
Human chordoma cell line UCH-1 was dispensed at 800 per well in 4uL of culture medium into white solid bottom 1536-well plates (Corning Life Sciences, Corning, NY) using a Multidrop Combi (Thermo Scientific, Waltham, MA) dispenser. The assay plates were incubated at 37 C and 5% CO2 for an overnight, and then 23nL of compounds dissolved in DMSO and positive control were transferred using a Pintool station (Wako, San Diego, CA). Compound treatment was followed by the addition of 1uL of the combination compounds (1uM Auranofin, 500nM each of Camptothecin, Doxorubicin, Rubitecan, and Topotecan) and assay medium to each well of the assay plates using Flying Reagent Dispenser (FRD, Aurora Discovery, San Diego, CA). The assay plates were incubated at 37 C and 5% CO2 for 48hr. Then 5uL of CellTiter-Glo reagent (Promega Corporation, Madison, WI) was added to each well of the assay plates using FRD. After 30min incubation at room temperature, the luminescence signal was quantified using a ViewLux plate reader (PerkinElmer, Shelton, CT).
% is set by controls: 0 for no effect and ±100 for the full control effect.

SMILES | activity, negative = inhibition
CC(=O)NCc1c(I)c(NC(C)=O)c(I)c(C(=O)O)c1I | -16.1%
O=C(Cn1ccnc1[N+](=O)[O-])NCCO | -5.14%
CC1CC(OC(=O)c2ccccc2O)CC(C)(C)C1 (stereo not given) | -11.4%
CC(=O)N1C[C@H](O)C[C@H]1C(=O)O | -14.4%
O=C(CCBr)N1CCN(C(=O)CCBr)CC1 | -22.7%
NS(=O)(=O)c1cc2c(cc1C(F)(F)F)NCNS2(=O)=O | -42.8% [at 20.6 µM]
CC[N+](C)(CC)CCOC(=O)C1c2ccccc2Oc2ccccc21 | -0.024%
CC(=O)OC[C@H]1O[C@@](COC(C)=O)(O[C@H]2O[C@H](COC(C)=O)[C@@H](OC(C)=O)[C@H](OC(C)=O)[C@H]2OC(C)=O)[C@@H](OC(C)=O)[C@@H]1OC(C)=O | -8.46%
O=C(Cn1ccnc1[N+](=O)[O-])NCc1ccccc1 | -3.89%
O=C(OOC(=O)c1ccccc1)c1ccccc1 | -12.6%
CN1C(=O)CC(c2ccccc2)C1=O (stereo not given) | -12.3%
COc1ccc(NS(=O)(=O)c2ccc(N)cc2)nn1 | -8.54% [at 20.6 µM]
C/C(=C(\CCO)SS/C(CCO)=C(\C)N(C=O)Cc1cnc(C)nc1N)N(C=O)Cc1cnc(C)nc1N | -11.7%
C[C@]1(Cn2ccnn2)[C@H](C(=O)O)N2C(=O)C[C@H]2S1(=O)=O | -5.96%
Cc1c(Cn2ccnc2)c2ccccc2n1CCC(=O)O | -1.01%
CCOC(=O)c1cccnc1 | -8.31%
O=C(O)c1ccccc1OP(=O)(O)O | -7.01% [at 1.88 µM]
CCN(CC)C(=O)c1cccc(C)c1 | -5.27%
O=C(NCN1CCOCC1)c1cnccn1 | -15.6%
CCN(CC)S(=O)(=O)c1ccc(C(=O)O)cc1 | -5.97%

SMILES | activity, negative = inhibition
CN1C(C)(C)CCCC1(C)C | -6.89%
CCc1nnc(NS(=O)(=O)c2ccc(N)cc2)s1 | -15.2%
COc1ccccc1OCC(O)CO (stereo not given) | -2.94% [at 20.6 µM]
CC(=O)[C@@]1(O)CC[C@H]2[C@@H]3C[C@H](C)C4=CC(=O)C=C[C@]4(C)[C@@]3(F)[C@@H](O)C[C@@]21C | -7.96% [at 20.6 µM]
CCCCCCCC(=O)OCC(COC(=O)CCCCCCC)OC(=O)CCCCCCC | -46.8%
Cc1cc(NC(=O)C2=C(O)c3ccccc3S(=O)(=O)N2C)no1 | 13%
CC(C)(C)C(=O)OCOC(=O)[C@@H]1N2C(=O)[C@@H](NC(=O)[C@H](N)c3ccccc3)[C@H]2SC1(C)C | -21.4% [at 20.6 µM]
Cc1ccsc1/C=C/C1=NCCCN1C | -6.91% [at 20.6 µM]
Cc1ccc(C(C)C)c(O)c1 | 16.1%
CC1(C)S[C@@H]2[C@H](NC(=O)C(C(=O)O)c3ccccc3)C(=O)N2[C@H]1C(=O)O (stereo not given in full) | -17%
C=CCOc1ccccc1OCC(O)CNC(C)C (stereo not given) | -2.64% [at 20.6 µM]
CC(C(=O)O)c1ccc2c(c1)Cc1cccnc1O2 (stereo not given) | 3.01%
Cc1cccc(C)c1NC(=O)CC12CCCN1CCC2 | -6.25%
Cc1c(NC(=O)c2cccnc2)c(=O)n(-c2ccccc2)n1C | -1.42% [at 20.6 µM]
Cc1c(N(C)C)c(=O)n(-c2ccccc2)n1C | 5.61%
CC(=O)OCC(COC(C)=O)OC(C)=O | 18.2%
NS(=O)(=O)c1cc(C2(O)NC(=O)c3ccccc32)ccc1Cl (stereo not given) | 4.97% [at 20.6 µM]
CC(CSC(=O)c1ccccc1)C(=O)N1C[C@@H](Sc2ccccc2)C[C@H]1C(=O)O (stereo not given in full) | -7.43%
Cc1c(C(=O)NCCO)[n+](=O)c2ccccc2n1[O-] | 1.12%
CC(C)NC[C@@H](O)COc1ccc(CC(N)=O)cc1 | -12.7%
